This note sets out measurements from PubChem BioAssay (NCI).

Several values for one entry are separate records, joined by “and”; a condition that tells them apart may be missing. Identical values can stand only once. The panel holds about 79,000 compounds, 15% with a hit somewhere; the sample as a whole holds those more often. More than one record can exist for a structure, and the calls need not agree. Activity calls are given as the source filed them. No stated cut-off is given here; in the data, active means growth inhibition above about 70%; inactive means the rest.

A short description of one assay: NCI Yeast Anticancer Drug Screen. Data for the mlh1 rad18 strain (AID 175). The settings on record: S. cerevisiae mlh1 rad18 strain growth inhibition; at 50.0 µM (retest, dose inferred, filed as 5.0); stronger effect = higher value. A digest of the protocol:
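Yeast w/ defined DNA-repair lesions; compound exposure; growth vs vehicle controls → % inhibition.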
As to `CS(=O)(=O)SCc1ccc([N+](=O)[O-])cc1`, the growth inhibition was 93% (active).
`Cc1csc(=S)n1OC(=O)NC1CCCCC1`: the growth inhibition is 98% (active).
On the same count and under the same terms, in the case of `CCOc1ccc(NC(=O)C2=C(C)NC(C)=C(C(=O)Nc3ccc(OCC)cc3)C2c2cccc([N+](=O)[O-])c2)cc1` it was 95% (active); in that of `CC(C)(C)N=C(NO)c1ccccc1`, 76% (active).
Still for that read-out and setting: in the case of `CCCCC/C(=C(\C#N)C(=O)OCC)c1ccccc1` it was 64% (inactive); in that of `O=C(NCCCl)Sc1ccc(Cl)cc1`, 84% (active); in that of `O=C1Nc2ccc(Br)cc2C1=Nc1ccc2c(c1)OCO2`, 54% (inactive).
The same measure, in the same setting: in the case of `CCC(C)OC(=O)Nc1ccc(C)c(NC(=O)OC(C)CC)c1` (stereo not drawn) it was 89% (active); in that of `O=C(O)c1cc2ccc(Cl)cc2c(O)c1C1=CCCCC1`, 74% (active).
Regarding `CN(C)Cc1cc(N=Nc2ccc(Cl)cc2)ccc1OC(=O)c1ccccc1`, the growth inhibition is 61% (inactive).
The same measure, in the same setting: then `CN1CCN(C(=O)/C=C/C(=O)c2ccccc2)CC1`, with 7% (inactive); and `CCCC/C=C/C(C)(C(=O)OCC)C(=O)OCC`, with 81% (active); and `Cc1nc(-c2cc3cc([N+](=O)[O-])ccc3oc2=O)cs1`, with 91% (active).
As for `Cc1nc2ccccc2nc1NNc1ccccc1`, the growth inhibition was 28% (inactive).
Same read-out and setting: in the case of `CN(C)[C@@H]1C(=O)C(C(N)=O)=C(O)[C@@]2(O)C(=O)C3=C(O)c4c(O)cccc4C[C@H]3C[C@@H]12` it was 99% (active).
On the same count and under the same terms, then `COc1ccc(NC(=O)CC2SC(=Nc3ccccc3C)NC2=O)c([N+](=O)[O-])c1` (stereo not drawn), with 53% (inactive); and `COc1cc(O)c2c(c1O)C(=O)c1cc(C)ncc1C2=O`, with 83% (active).
With `CSc1nnc(SC)nn1`, the growth inhibition was 99% (active).
Regarding `COc1cc(/C=C2\CCC/C(=C\c3ccc(O)c(OC)c3)C2=O)ccc1O`, the growth inhibition is 6% (inactive).
For the compound `CN(C)CCNC(=O)c1cccc2cc([N+](=O)[O-])ccc12`, the growth inhibition is 86% (active).
For `CCC(C)(C)c1ccc(Oc2cccc(C(=O)O)c2)cc1`, the growth inhibition was 36% (inactive).
The same measure, in the same setting: then `CCCCCCSc1ncnc2[nH]ncc12`, with 4% (inactive); and `CC(=O)Nc1ccc(/C=C/[N+](=O)[O-])cc1`, with 91% (active).
The same measure, in the same setting: in the case of `CCOC(=O)c1[nH]n(-c2ccccc2)c(=O)c1C=NC(=S)C(N)=S` it was 92% (active); in that of `CCCC(O)C1CC(C(C)C)CCC1C` (stereo not drawn), 11% (inactive).
On the same count and under the same terms, then `O=[n+]1c2ccccc2n([O-])c2cc(Br)ccc21`, with 98% (active).
Regarding `CN(C)CCNC(=O)c1cccc2c1Oc1c(cccc1[N+](=O)[O-])O2`, the growth inhibition was 29% (inactive).
The same measure, in the same setting: then `Nc1ncc(-c2ccc(Br)cc2)s1`, with 55% (inactive); and `Cc1cc2cc3cc(C)c(N)cc3nc2cc1N`, with 99% (active); and `CC12C(=O)OC(=O)C(c3ccccc31)c1ccccc12`, with 54% (inactive).
Same read-out and setting: in the case of `c1ccc2c(OCC3CO3)cccc2c1` (stereo not drawn) it was 86% (active).
Same read-out and setting: in the case of `CCOC(=N)c1ccc(O)c(OC)c1` it was -3% (inactive); in that of `Nc1cc(N)c(N=Nc2cccc3c(S(=O)(=O)O)cccc23)cc1N=Nc1cc([N+](=O)[O-])ccc1O`, 48% (inactive); in that of `COC(=O)Oc1cc(Cl)c(Cl)cc1Cl`, 19% (inactive).
For the compound `O=C(O)C1CC(c2ccccc2)=NN1c1ccccc1` (stereo not drawn), the growth inhibition is 96% (active).
On the same count and under the same terms, then `COc1cc([C@@H]2c3cc4c(cc3[C@@H](Nc3ccc(NC(=O)c5cc([N+](=O)[O-])cn5C)cc3)[C@H]3COC(=O)[C@H]23)OCO4)cc(OC)c1O`, with 62% (inactive) and 95% (active); and `O=C(O)c1ccccc1/C=N/N=C1c2ccccc2-c2ccccc21`, with 39% (inactive); and `O=C1CC(=O)c2ccccc21`, with 12% (inactive).
Consider `Nc1ncnc2c1ncn2C1OC(CO)CC1O` (stereo not drawn), for which the growth inhibition was 91% (active) and 92% (active).

Still in this assay, the particulars now being: S. cerevisiae mlh1 rad18 strain growth inhibition; at 50.0 µM; stronger effect = higher value.
Consider `CS(=O)(=O)SCc1ccc([N+](=O)[O-])cc1`, for which the growth inhibition is 98% (active).
Same read-out and setting: then `Cc1csc(=S)n1OC(=O)NC1CCCCC1`, with 92.1% (active).
In the case of `CCOc1ccc(NC(=O)C2=C(C)NC(C)=C(C(=O)Nc3ccc(OCC)cc3)C2c2cccc([N+](=O)[O-])c2)cc1`, the growth inhibition was 59.9% (inactive).
Still for that read-out and setting: then `CC(C)(C)N=C(NO)c1ccccc1`, with 81.4% (active); and `CCCCC/C(=C(\C#N)C(=O)OCC)c1ccccc1`, with 44.4% (inactive).
Same read-out and setting: in the case of `O=C(NCCCl)Sc1ccc(Cl)cc1` it was 97.8% (active); in that of `O=C1Nc2ccc(Br)cc2C1=Nc1ccc2c(c1)OCO2`, 6.7% (inactive); in that of `CCC(C)OC(=O)Nc1ccc(C)c(NC(=O)OC(C)CC)c1` (stereo not drawn), 79.5% (active).
On the same count and under the same terms, then `O=C(O)c1cc2ccc(Cl)cc2c(O)c1C1=CCCCC1`, with 62.4% (inactive); and `CN(C)Cc1cc(N=Nc2ccc(Cl)cc2)ccc1OC(=O)c1ccccc1`, with 98.5% (active); and `CN1CCN(C(=O)/C=C/C(=O)c2ccccc2)CC1`, with 97.5% (active).
`CCCC/C=C/C(C)(C(=O)OCC)C(=O)OCC`: the growth inhibition was 70.2% (active).
Same read-out and setting: in the case of `Cc1nc(-c2cc3cc([N+](=O)[O-])ccc3oc2=O)cs1` it was 14.9% (inactive); in that of `Cc1nc2ccccc2nc1NNc1ccccc1`, 56.6% (inactive).
As for `CN(C)[C@@H]1C(=O)C(C(N)=O)=C(O)[C@@]2(O)C(=O)C3=C(O)c4c(O)cccc4C[C@H]3C[C@@H]12`, the growth inhibition was 89.8% (active).
Still for that read-out and setting: in the case of `COc1ccc(NC(=O)CC2SC(=Nc3ccccc3C)NC2=O)c([N+](=O)[O-])c1` (stereo not drawn) it was 74% (active); in that of `COc1cc(O)c2c(c1O)C(=O)c1cc(C)ncc1C2=O`, 64.8% (inactive); in that of `CSc1nnc(SC)nn1`, 70.8% (active).
Same read-out and setting: then `COc1cc(/C=C2\CCC/C(=C\c3ccc(O)c(OC)c3)C2=O)ccc1O`, with -13.2% (inactive) and 11.4% (inactive).
For the compound `CN(C)CCNC(=O)c1cccc2cc([N+](=O)[O-])ccc12`, the growth inhibition was 45.6% (inactive).
`CCC(C)(C)c1ccc(Oc2cccc(C(=O)O)c2)cc1`: the growth inhibition is 86.7% (active).
The same measure, in the same setting: in the case of `CCCCCCSc1ncnc2[nH]ncc12` it was 80.8% (active); in that of `CC(=O)Nc1ccc(/C=C/[N+](=O)[O-])cc1`, 94% (active).
Same read-out and setting: then `CCOC(=O)c1[nH]n(-c2ccccc2)c(=O)c1C=NC(=S)C(N)=S`, with 86.3% (active).
The same measure, in the same setting: then `CCCC(O)C1CC(C(C)C)CCC1C` (stereo not drawn), with 55.9% (inactive); and `O=[n+]1c2ccccc2n([O-])c2cc(Br)ccc21`, with 99.2% (active); and `CN(C)CCNC(=O)c1cccc2c1Oc1c(cccc1[N+](=O)[O-])O2`, with 18.4% (inactive).
Take `Nc1ncc(-c2ccc(Br)cc2)s1`: the growth inhibition was 89.9% (active).
On the same count and under the same terms, in the case of `Cc1cc2cc3cc(C)c(N)cc3nc2cc1N` it was 81.8% (active).
As for `CC12C(=O)OC(=O)C(c3ccccc31)c1ccccc12`, the growth inhibition was 93.6% (active).
Still for that read-out and setting: then `c1ccc2c(OCC3CO3)cccc2c1` (stereo not drawn), with 82.1% (active); and `CCOC(=N)c1ccc(O)c(OC)c1`, with 17.4% (inactive); and `Nc1cc(N)c(N=Nc2cccc3c(S(=O)(=O)O)cccc23)cc1N=Nc1cc([N+](=O)[O-])ccc1O`, with 65.7% (inactive).
In the case of `COC(=O)Oc1cc(Cl)c(Cl)cc1Cl`, the growth inhibition is 11.8% (inactive).
On the same count and under the same terms, in the case of `O=C(O)C1CC(c2ccccc2)=NN1c1ccccc1` (stereo not drawn) it was 85.2% (active).
Same read-out and setting: then `COc1cc([C@@H]2c3cc4c(cc3[C@@H](Nc3ccc(NC(=O)c5cc([N+](=O)[O-])cn5C)cc3)[C@H]3COC(=O)[C@H]23)OCO4)cc(OC)c1O`, with 20.1% (inactive) and 74.3% (active); and `O=C(O)c1ccccc1/C=N/N=C1c2ccccc2-c2ccccc21`, with 68.5% (inactive); and `O=C1CC(=O)c2ccccc21`, with 70% (active).
Same read-out and setting: in the case of `Nc1ncnc2c1ncn2C1OC(CO)CC1O` (stereo not drawn) it was 89.5% (active) and 1.35% (inactive) and 82.9% (active).
